From PubChem BioAssay
This is a sample that favours compounds with a hit; in the whole collection about 6.3% have one here.
Mdm2 MdmX PPI: disrupts the human Mdm2-MdmX interaction. inhibition, % at 8 µM. O15151+Q00987. 330,000 compounds, 3% hits. SaOS-2 split-luciferase Mdm2/MdmX complementation, luminescence;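 active = inhibition of at least 50% at 8 µM in the primary screen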
Target sequence (O15151 whole entry, looked up): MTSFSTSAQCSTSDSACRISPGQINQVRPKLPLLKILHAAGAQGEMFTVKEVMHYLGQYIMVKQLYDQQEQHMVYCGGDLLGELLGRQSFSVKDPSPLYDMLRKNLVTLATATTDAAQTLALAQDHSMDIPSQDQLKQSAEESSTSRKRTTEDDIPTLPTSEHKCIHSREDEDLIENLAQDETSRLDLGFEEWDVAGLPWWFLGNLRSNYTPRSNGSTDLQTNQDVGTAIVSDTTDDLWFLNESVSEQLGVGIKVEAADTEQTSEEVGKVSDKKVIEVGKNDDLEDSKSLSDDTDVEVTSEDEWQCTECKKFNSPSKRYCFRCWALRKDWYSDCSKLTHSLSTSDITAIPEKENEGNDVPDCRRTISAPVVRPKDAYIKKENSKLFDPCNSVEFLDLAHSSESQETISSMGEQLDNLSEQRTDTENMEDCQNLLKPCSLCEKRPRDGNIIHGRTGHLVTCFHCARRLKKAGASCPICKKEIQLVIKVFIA
Target sequence (Q00987 whole entry, looked up): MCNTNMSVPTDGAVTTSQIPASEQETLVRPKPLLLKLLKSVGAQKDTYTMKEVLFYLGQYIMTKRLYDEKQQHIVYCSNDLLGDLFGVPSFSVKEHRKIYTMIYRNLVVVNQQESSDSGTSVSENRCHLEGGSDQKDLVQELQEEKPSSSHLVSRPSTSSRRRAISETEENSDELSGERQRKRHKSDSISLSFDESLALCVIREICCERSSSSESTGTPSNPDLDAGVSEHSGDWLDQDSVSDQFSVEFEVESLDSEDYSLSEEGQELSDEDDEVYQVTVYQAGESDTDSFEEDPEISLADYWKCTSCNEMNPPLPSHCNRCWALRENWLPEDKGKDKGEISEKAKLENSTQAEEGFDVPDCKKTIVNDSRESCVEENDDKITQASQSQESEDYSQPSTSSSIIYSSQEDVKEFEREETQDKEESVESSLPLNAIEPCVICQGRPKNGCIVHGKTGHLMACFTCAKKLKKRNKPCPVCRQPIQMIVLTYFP
tim23-1 inh: growth inhibitors of tim23-1 mutant yeast; AID 463212; S. cerevisiae tim23-1 growth, BacTiter-Glo luminescence, 24 h; 330,000 compounds, 1.3% hits; inhibition, % at 20 µM;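 active = growth inhibition of the mutant yeast at or above 50%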;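 also: temperature-sensitive mutant grown at 25 °C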
MPTP block: permeability transition pore inhibition. 360,000 compounds, 1.4% hits. AID 602449. isolated mouse mitochondria, Ca2+ swelling absorbance, 30 min. inhibition, % at 10 µM;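 active = inhibition of 50% or more, scaled per plate between neutral and stimulator controls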
TIM10 inh: growth inhibitors of TIM10 yeast strain; S. cerevisiae TIM10 strain growth, BacTiter-Glo luminescence, 24 h; inhibition, % at 10 µM; 330,000 compounds, 1.4% hits;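 active = inhibition of 40% or more at the single tested concentration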;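 also: wild-type TIM10 isogenic control strain grown at permissive 25 °C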
tim10-1 inh: inhibits growth of tim10-1 mutant yeast. S. cerevisiae tim10-1 ts strain growth, BacTiter-Glo, 24 h. inhibition, % at 20 µM. 330,000 compounds, 2.2% hits;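 active = inhibition of at least 40%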;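 also: mutant grown at 25 °C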
tim10-1 conf: tim10-1 yeast growth inhibition, confirmed | shares compounds with tim10-1 inh | S. cerevisiae tim10-1 ts strain growth, BacTiter-Glo, 24 h | inhibition, % at 20 µM | 7,400 compounds, 56% hits | AID 463213;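 active = inhibition of yeast growth at or above a set limit in either of two repeat tests at 20 µM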;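 also: tim10-1 mutant grown at permissive 25 °C to find synthetic lethal compounds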
TIM10 conf: TIM10 yeast growth inhibition, confirmed. inhibition, % at 10 µM. S. cerevisiae tim10 strain growth, BacTiter-Glo luminescence, 24 h. shares compounds with TIM10 inh. 4,600 compounds, 63% hits;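 active = inhibition of yeast growth at or above a set limit in either of two replicates at 10 µM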; also: this counterscreen used the strain with wild-type TIM10
tim23-1 conf: confirmation of tim23-1 mutant yeast growth inhibitors; S. cerevisiae tim23-1 growth, BacTiter-Glo luminescence, 24 h; AID 463218; inhibition, % at 20 µM; 4,400 compounds, 83% hits; shares compounds with tim23-1 inh;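 active = inhibition above about 39% in either of two replicate wells at 20 µM, limit read from the data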;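 also: temperature-sensitive tim23-1 mutant grown at 25 °C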
Mdm2 MdmX conf: confirmation of human Mdm2/MdmX interaction inhibitors. Mdm2-MdmX binding, luminescent assay. inhibition, % at 8 µM. AID 489028. shares compounds with Mdm2 MdmX PPI. 10,000 compounds, 55% hits; in the data active = inhibition above about 40%
Full FLuc ctr: full-length luciferase inhibition in Mdm2/MdmX counter-screen; AID 504607; shares compounds with Mdm2 MdmX PPI; SaOS-2 full-length luciferase counterscreen, luminescence; inhibition, % at 8 µM; 6,200 compounds, 77% hits;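 active = mean inhibition at 8 µM reaching about 37%, which flags the compound as non-specific, limit read from the data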;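 also: p53-null SaOS-2 cells with luciferase driven by a doxycycline-inducible promoter; compound on cells about two nights before reading with doxycycline added after day one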
Large screens that a line does not name were inactive (follow-up assays come after a bar, where shown).

O=C1C(Cl)=C(Nc2ccc(O)cc2)C(=O)c2ccccc21	Mdm2 MdmX PPI 100, TIM10 inh 45, tim10-1 inh 49 | tim10-1 conf 45 | TIM10 conf 51 | Mdm2 MdmX conf 100 | Full FLuc ctr 51
CCc1ccc(NSc2ccccc2[N+](=O)[O-])cc1	Mdm2 MdmX PPI 50, tim23-1 inh 52, tim10-1 inh 54 | tim10-1 conf 43 | tim23-1 conf 58 | Mdm2 MdmX conf 42 | Full FLuc ctr 65
CS(=O)c1nc(-c2ccc(Br)cc2)cc(-c2ccccc2)c1C#N (stereo unspecified)	Mdm2 MdmX PPI 100, tim23-1 inh 68, tim10-1 inh 41 | tim10-1 conf 46 | tim23-1 conf 60 | Mdm2 MdmX conf 87 | Full FLuc ctr inactive
CC(C)c1nc(SCC(=O)N2CCCCC2)c2c(=O)n(C)c(=O)n(C)c2n1	none (no result: Mdm2 MdmX PPI, tim23-1 inh, TIM10 inh, tim10-1 inh)
Cc1cc2oc(=O)cc(CN3CCCCCCC3)c2cc1Cl	none (no result: Mdm2 MdmX PPI, tim23-1 inh, TIM10 inh, tim10-1 inh)
COCCN(C(=O)COC(=O)c1ccc2ccccc2c1)c1c(N)n(Cc2ccccc2)c(=O)[nH]c1=O	none (no result: Mdm2 MdmX PPI, tim23-1 inh, TIM10 inh, tim10-1 inh)
COc1cc2nc(N3CCN(c4cc(C)ccc4C)CC3)nc(N)c2cc1OC	Mdm2 MdmX PPI 95, tim10-1 inh 45 | tim10-1 conf inactive | Mdm2 MdmX conf 86 | Full FLuc ctr 51
CCOC(=O)C1CCCN(C2CC(=O)N(c3ccc(C)cc3)C2=O)C1 (stereo unspecified)	none
CCOc1cccc2sc(N(CCN(C)C)C(=O)/C=C/c3cccs3)nc12	Mdm2 MdmX PPI 65, tim10-1 inh 47 | tim10-1 conf 32 | Mdm2 MdmX conf inactive
CC1(C(=O)NS(=O)(=O)C2CC2)CCN(C(=O)c2ccc(F)c(Cl)c2)C1 (stereo unspecified)	none (no result: Mdm2 MdmX PPI, tim23-1 inh, TIM10 inh, tim10-1 inh)
Nc1nonc1-n1nnc(C(=O)N/N=C/c2cc(Br)ccc2O)c1CNc1ccccc1	Mdm2 MdmX PPI 69, tim23-1 inh 51, TIM10 inh 48, tim10-1 inh 61 | tim10-1 conf inactive | TIM10 conf 54 | tim23-1 conf 54 | Mdm2 MdmX conf 66 | Full FLuc ctr inactive
Nc1nc(N)c2cc(CNc3ccc(Cl)c(Cl)c3)ccc2n1	none (no result: Mdm2 MdmX PPI, tim23-1 inh, TIM10 inh, tim10-1 inh)
COc1ccc(Cn2cc(CN3CC(N4CCN(CCN(C)C)CC4)CS3(=O)=O)nn2)cc1 (stereo unspecified)	none (no result: Mdm2 MdmX PPI, tim23-1 inh, TIM10 inh, tim10-1 inh)
O=C(/C=C/c1ccc(Br)cc1)c1ccco1	none
CCSC1(SCC)N=C(N)C2(C#N)C(c3ccc(OC)c(OC)c3OC)C12C#N (stereo unspecified)	Mdm2 MdmX PPI 69, tim10-1 inh 61 | tim10-1 conf 62 | Mdm2 MdmX conf 50 | Full FLuc ctr inactive
COc1cccc(-c2sc3ccc(OC)cc3c2-c2ccc(OCCN3CCCC3)cc2)c1	Mdm2 MdmX PPI 69, tim23-1 inh 70, tim10-1 inh 40 | tim10-1 conf 38 | tim23-1 conf 46 | Mdm2 MdmX conf inactive | Full FLuc ctr inactive
N#Cc1c2ccc([N+](=O)[O-])cc2[n+]([O-])n1-c1ccccc1	Mdm2 MdmX PPI 77, tim23-1 inh 75, TIM10 inh 66, tim10-1 inh 61 | tim10-1 conf inactive | TIM10 conf 66 | tim23-1 conf inactive | Mdm2 MdmX conf inactive
CN(C)S(=O)(=O)c1ccc(C(=O)Nc2nnc(-c3cccs3)o2)cc1	none
O=c1cc(O)c2sc(Nc3cccc(C(F)(F)F)c3)nc2[nH]1	none
CC1=CC(C)(C)N2C(=O)C(=O)c3cc(OC(=O)c4ccco4)cc1c32	Mdm2 MdmX PPI 75, tim23-1 inh 68, tim10-1 inh 51 | tim10-1 conf 36 | tim23-1 conf inactive | Mdm2 MdmX conf 59 | Full FLuc ctr 52
CCOC1=C2CN(S(=O)(=O)c3ccc(C)cc3)C(c3ccc(CC)cc3)CC2n2c(=O)n(-c3ccccc3)c(=O)n2C1 (stereo unspecified)	none (no result: Mdm2 MdmX PPI, tim23-1 inh, TIM10 inh, tim10-1 inh)
